Experimental data: ChEMBL document CHEMBL3988442, “University of Dundee, Small-Polar-MMV Screening Library” (2021)
About 950 (1.4%) of roughly 69,000 compounds showed an effect of 50% or more. What follows is part of a selection rich in strong results, with near analogues and random picks from the rest.

System: Mycobacterium tuberculosis
Assay: Cornell M. t heat shock assay; note: in the data most compounds retested in dose-response had high values
Type: functional, organism-based
Parameters: dose or concentration left out as unconfirmed

SMILES | Percent Effect
Cc1cc(N2CCCC2Cn2nc(C)cc2C)n2ncnc2n1 (centres undefined) | 11.78%
CCc1onc(C)c1C(=O)N1CCN(c2ncc3c(n2)CCOC3)CC1.Cl | -10.25%
Cn1cc(-c2ncnc3c2CCN(CC2CCOC2)CC3)cn1.O=C(O)C(F)(F)F (centres undefined) | 17.32%
Cn1cc(CN2CCC3(CC2)CCN(C(=O)c2cscn2)CC3)cn1.O=C(O)C(F)(F)F | -25.9%
CC(C)(O)CN1CC(C)(C)CN(C(=O)CCc2ccccc2)CC1=O | 52.03%
CCc1ccc(CN2CC[C@H]3[C@H]2CC(=O)N3Cc2cccc(C)n2)o1.O=C(O)C(F)(F)F.O=C(O)C(F)(F)F | -1.259%
COc1ccnc(N2Cc3cnc(C(C)(C)C)nc3C2)n1 | 14.25%
CC(C)c1cc(NCC(C)N2CCCC2)n2nccc2n1 (centres undefined) | 19.07%
C=C(C)CN1CCN(Cc2cnc(-c3ccccc3C)nc2)CC1.O=C(O)CC(O)(CC(=O)O)C(=O)O | 1.349%
O=C(O)C(F)(F)F.O=C(O)C(F)(F)F.O=C(O)C(F)(F)F.c1ccc(CN2CCC3(CC2)CCN(Cc2cccs2)C3)nc1 | -44.21%
Clc1cccc(N2CCC(NCc3cc[nH]n3)C2)c1 (centres undefined) | -2.653%
c1ccc(-c2nc3c(c(NCCn4cccc4)n2)CCNCC3)nc1 | -4.2%
Cc1ccc(CN(Cc2nc3c(cnn3C)c(=O)[nH]2)C(C)C)s1 | -2.161%
COCC(=O)Nc1nccn1Cc1ccc(Br)cc1 | 82.4%
O=C(NCC1CC1)C1CN(c2ncccn2)Cc2ccnn2C1.O=C(O)C(F)(F)F.O=C(O)C(F)(F)F (centres undefined) | 12.91%
CCn1ncc2c1CN(C(=O)Cc1cccs1)CC2COC.O=C(O)C(F)(F)F (centres undefined) | 1.467%
Cc1csc(Nc2cc(C3CCCCN3C)nc(C)n2)n1 (centres undefined) | -8.179%
Cc1cc(NCCNc2ccc(C#N)cn2)nc(C)n1 | -18.17%
CCn1ncc2c1C(COC)N(C(=O)c1cscn1)CC2.O=C(O)C(F)(F)F (centres undefined) | -5.863%
COc1cc(C#N)ccc1OC12CCCN(CC1)C2 (centres undefined) | -7.079%
CC(C)N1CCc2nnc(COc3cncnc3)n2CC1.O=C(O)C(F)(F)F | -11.8%
COc1cc(Oc2ncccc2C(F)(F)F)ccc1CN1CCCC1 | 53%
Cc1cc2c(=O)n3c(nc2s1)CCN(Cc1c[nH]cn1)CC3.Cl | -21.28%

SMILES | Percent Effect
O=C(CCc1cncc(F)c1)NS(=O)(=O)c1ccc(F)cc1F | 21.56%
CCN(Cc1cccnc1)CC1CCCO1 (centres undefined) | -42.47%
CN1CCC/C1=N\S(=O)(=O)c1ccc(NC(=O)c2ccc(Cl)cc2)cc1 | -4.489%
Cc1ccc(C(=O)N2CCC3(CC2)CC(N2CCOCC2)C3)cc1.O=C(O)C(F)(F)F | 4.537%
COCCNc1ncc(-c2cccc(F)c2)c(-c2nccn2C)n1 | -4.341%
O=S(=O)(NCCCN1CCCC1)c1cc(F)cc(F)c1 | -10.46%
O=C(NC1CC1)c1cnc(-c2noc3cc(N4CCCCC4)ccc23)s1 | -8.735%
Cc1nc2sccn2c1CN(CCCN(C)C)Cc1ccccn1.O=C(O)CC(O)(CC(=O)O)C(=O)O | -0.915%
O=C(O)C(F)(F)F.O=C([C@@H]1CCO[C@@H]2CCN(Cc3ccc(F)cc3)C[C@H]21)N1CCCCO1 | -25.18%
COC1CN(C(=O)CC(C)C)CCC(=O)N(C)c2ccccc21 (centres undefined) | 33.11%
Cc1ccc(CN(Cc2ncc[nH]2)C2CC(C)(C)NC(C)(C)C2)o1.O=C(O)CC(O)(CC(=O)O)C(=O)O | 28.54%
c1ccc(-c2cc(CN3C[C@@H]4CC[C@H](C3)N(CC3CCC3)C4)on2)cc1 | 105.8%
CN(C)CCN1CCO[C@H]2CN(C(=O)c3ccsc3)C[C@H]21.O=C(O)C(F)(F)F.O=C(O)C(F)(F)F | 25.92%
Cn1cc(C(NCc2ccc(F)cc2)c2cccc(F)c2)cn1 (centres undefined) | -7.107%
CC(C)[C@H](N)CC(=O)Nc1nc(-c2cnc(N3CCOCC3)nc2)cs1.Cl | -24.08%
Cn1cc(CNC2CC3(CCN(S(C)(=O)=O)CC3)c3ccccc32)cn1.O=C(O)C(F)(F)F (centres undefined) | 36.25%
COc1ccc(CN2CCC3(CC2)NC(=O)CC3c2cnn(C)c2)cc1.O=C(O)C(F)(F)F (centres undefined) | -26.9%
COc1cc(CN2CCn3c(CO)nnc3C2)ccc1OC(C)C.O=C(O)CC(O)(CC(=O)O)C(=O)O | -10.49%
CC(C)N(C)Cc1cn2c(n1)CN(C(=O)Cc1ccccc1)CC2.O=C(O)C(F)(F)F | -8.481%
CNCCCNc1nc(C2CCCC2)nc2c1cnn2C | -14.72%
COc1ccc(CN2CCc3nc(C4CCCCN4C)ncc3C2)cc1 (centres undefined) | 25.26%
Cc1cc2nc(C(C)C)cc(NCC(c3ccccn3)N(C)C)n2n1 (centres undefined) | 107.7%
COCCN1C(=O)CC(N2CCN(c3ccc(OC)cc3)CC2)C1=O (centres undefined) | 70.99%

SMILES | Percent Effect
Cc1nc(CCN)cc(N2CCC(O)(c3ccc(Cl)cc3)CC2)n1 | -16.16%
Cn1cnc2c1CCN(Cc1csc(-c3ccccc3)n1)C2 | -8.138%
COc1ccc(C2=CNC(C(F)(F)F)=CC2N)cc1 (centres undefined) | 1.706%
O=C(c1ccc(-c2cccc3c2CCNC3)o1)N1CCCC1 | 54.8%
c1cncc(COc2ccccc2CNC2CCc3ncnn3C2)c1 (centres undefined) | 103.3%
Cc1cc(-n2cncn2)n2ncnc2n1 | 61.29%
Cl.Cl.c1cnc(NCc2cncc3c2CCN(CC2CC2)C3)nc1 | -5.572%
CCc1[nH]c2c(CNc3nccc(N)n3)cc(C)cc2c1C | 83.04%
COCCN1C[C@@H]2[C@@H](OC)CCN(C(=O)Cc3ccsc3)[C@@H]2C1.O=C(O)C(F)(F)F | -5.727%
CN(Cc1cc2cc(F)ccc2[nH]1)c1cc(C2CCCNC2)ncn1 (centres undefined) | 27.99%
COC(C)(C)Cn1ccnc1-c1cccc(C(C)N(C)C)c1 (centres undefined) | -20.81%
OC1(CN2CCCC2)CCCN(Cc2c[nH]c(CC3CCCC3)n2)C1 (centres undefined) | 109.3%
COc1ccc(CC(=O)N2CC[C@@H](OC)[C@@H]2Cc2cccnc2)cc1.O=C(O)C(F)(F)F | -4.792%
CC(C)c1nc(CSc2nnc(-c3cccs3)n2CC(N)=O)no1 | 87.51%
CC(C)c1cc(C(=O)N2C[C@H]3CC[C@@H]2CN(Cc2cscn2)C3)no1 | 37.62%
Cc1nc(Nc2nnc(C)s2)cc(C2CCCN2C2CCCC2)n1 (centres undefined) | -11.05%
Cc1ccc(CN(C)C(=O)c2n[nH]c(N)c2-c2ccccc2)o1 | -6.81%
O=C(O)Cn1ccc(=O)c2ccc(Cl)cc21 | -0.616%
CCOc1ccccc1C1CCCN1.Cl (centres undefined) | 3.065%
Cc1[nH]c2ccccc2c1CCNc1ncnc2c1CCNCC2 | 1.152%
CC(C)N(C)Cc1cnc2n1CCN(Cc1cccc(F)c1)C2.O=C(O)C(F)(F)F.O=C(O)C(F)(F)F | -5.438%
COCCN1CCN(c2ccc3ccc(C(=O)NC4CC4)cn23)CC1 | -14.38%
O=C(O)C(F)(F)F.O=C(O)C(F)(F)F.O=C(c1ccnnc1)N1CCN2C[C@H](OCc3cccnc3)C[C@H]2C1 | -1.051%

SMILES | Percent Effect
O=C(Nc1ccccc1)[C@H]1C[C@@H]2CN(S(=O)(=O)c3ccccc3)C[C@H]1O2 | 3.672%
CC(=O)N1C[C@@H]2CC[C@H](C1)N(S(=O)(=O)c1ccc(C#N)cc1Cl)C2 | 12.47%
COC(=O)c1cccc(S(=O)(=O)Nc2ncc(C)s2)c1 | 1.16%
Cl.NC(CNS(=O)(=O)Cc1cccc2cccnc12)c1ccccc1 (centres undefined) | -15.27%
CCC1(CC)Cc2ccccc2-c2nc(NCCCO)[nH]c(=O)c21 | 0.6588%
c1cnc(N2C[C@@H]3CC[C@H](C2)N(Cc2ccsc2)C3)nc1 | 15.45%
c1ccc(-c2nc(CN3CCOC(Cn4cccn4)C3)no2)cc1 (centres undefined) | 2.98%
Cc1nc(CN2CCC3(CC2)CC(c2cccnc2)C(=O)N3C)cs1.O=C(O)C(F)(F)F.O=C(O)C(F)(F)F (centres undefined) | 40.95%
COCCNS(=O)(=O)c1ccc2c(c1)CCN(C(=O)c1cncn1C)C2 | 91.56%
CN(Cc1ccncc1)C1COC2(CCN(Cc3cccs3)CC2)C1.O=C(O)C(F)(F)F.O=C(O)C(F)(F)F.O=C(O)C(F)(F)F (centres undefined) | 10.37%
COc1ccc(CN2CCC3(CC(=O)N(c4cncnc4)C3)C2)cc1.O=C(O)C(F)(F)F (centres undefined) | -12.31%
CNC(=O)COC1COC2(CCN(Cc3cccnc3)CC2)C1.O=C(O)C(F)(F)F (centres undefined) | 22.59%
CC(C)C(=O)N(C)Cc1nc(N2CCCC2)ncc1-c1ccncc1.Cl | 19.59%
COc1ccc(OC)c(C2CCN(c3ccc4cc[nH]c4n3)C2)c1 (centres undefined) | 103.8%
CN(C)S(=O)(=O)N1CC[C@]2(C[C@@H](Oc3cccnc3)CO2)C1.O=C(O)C(F)(F)F | -11.53%
CN(CC(=O)N(C)C1CCCCC1)Cc1nc2ccccc2c(=O)[nH]1 | 97.32%
Cc1cc(NCCSc2nccn2C)n2nc(C)c(C)c2n1 | 72.35%
Cc1nnc2n1CCN(Cc1csc(-c3ccsc3)n1)C2 | -0.9289%
CN(C)C(=O)COC[C@@H]1CC[C@H]2[C@H](CCN2c2ccccn2)O1.O=C(O)C(F)(F)F | -1.761%
CCn1ccc(NC(=O)CN2C(=O)CC(C)(C)c3ccccc32)n1 | 2.312%
